In PubChem BioAssay (NCATS):
Records with an inconclusive call do not appear. Active and inactive are the calls of the source. Unless noted, the call rests on the fitted dose curve.

What was measured:
[1] = qHTS assay for measurement of the activity of small molecule inhibitors on Zika virus induced Caspase-3 activity in human iPSC derived neural progenitor cells (hNPCs) (AID 1224857; active means well fitted inhibition curve with a large enough effect; further: nearly all actives have a fitted effect of over 65% in size)
Summary of the method: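 Zika virus (2 FFU/cell) infection of human iPSC-derived NPCs, 6 h, following 1 h compound preincubation. Read-out: Caspase-Glo 3/7 luminescence.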

[2] = qHTS assay for measurement of the activity of small molecule inhibitors on Zika virus induced Caspase-3 activity in human astrocytoma cells (AID 1224859; active means well fitted inhibition curve with a large enough effect)
Summary of the method: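 Caspase activation in ZIKV-infected SNB-19 cells (2 FFU/cell, 6 h) measured by Caspase-Glo 3/7 luminescence after 30 min RT; compound pre-incubated 1 h; normalised to uninfected and infected controls.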

[3] = Natriuretic polypeptide receptor (hNpr1) antagonism - Pilot counterscreen GloSensor control cell line (AID 1347045); further: series mostly up to about 38 µM
Summary of the method: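 Cells were first seeded and incubated overnight at 37C, then loaded with 2% GloSensor substrate for 2 h. Compounds were added for 30 min at room temperature, followed by a baseline read, 50 uM SNP and a final read after 20 min.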

[4] = biological target: Atrial natriuretic peptide receptor 1 (Homo sapiens) (UniProt P16066); experiment: Natriuretic polypeptide receptor (hNpr1) antagonism - Pilot screen (AID 1347049);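 further: HEK293 cells with hNpr1 and GloSensor cGMP luciferase stimulated by 0.1 nM hNppA; agonist-evoked cGMP luminescence read 20 min after hNppA addition; series mostly up to about 58 µM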
Atrial natriuretic peptide receptor 1 (Homo sapiens), sequence (P16066 whole entry, looked up): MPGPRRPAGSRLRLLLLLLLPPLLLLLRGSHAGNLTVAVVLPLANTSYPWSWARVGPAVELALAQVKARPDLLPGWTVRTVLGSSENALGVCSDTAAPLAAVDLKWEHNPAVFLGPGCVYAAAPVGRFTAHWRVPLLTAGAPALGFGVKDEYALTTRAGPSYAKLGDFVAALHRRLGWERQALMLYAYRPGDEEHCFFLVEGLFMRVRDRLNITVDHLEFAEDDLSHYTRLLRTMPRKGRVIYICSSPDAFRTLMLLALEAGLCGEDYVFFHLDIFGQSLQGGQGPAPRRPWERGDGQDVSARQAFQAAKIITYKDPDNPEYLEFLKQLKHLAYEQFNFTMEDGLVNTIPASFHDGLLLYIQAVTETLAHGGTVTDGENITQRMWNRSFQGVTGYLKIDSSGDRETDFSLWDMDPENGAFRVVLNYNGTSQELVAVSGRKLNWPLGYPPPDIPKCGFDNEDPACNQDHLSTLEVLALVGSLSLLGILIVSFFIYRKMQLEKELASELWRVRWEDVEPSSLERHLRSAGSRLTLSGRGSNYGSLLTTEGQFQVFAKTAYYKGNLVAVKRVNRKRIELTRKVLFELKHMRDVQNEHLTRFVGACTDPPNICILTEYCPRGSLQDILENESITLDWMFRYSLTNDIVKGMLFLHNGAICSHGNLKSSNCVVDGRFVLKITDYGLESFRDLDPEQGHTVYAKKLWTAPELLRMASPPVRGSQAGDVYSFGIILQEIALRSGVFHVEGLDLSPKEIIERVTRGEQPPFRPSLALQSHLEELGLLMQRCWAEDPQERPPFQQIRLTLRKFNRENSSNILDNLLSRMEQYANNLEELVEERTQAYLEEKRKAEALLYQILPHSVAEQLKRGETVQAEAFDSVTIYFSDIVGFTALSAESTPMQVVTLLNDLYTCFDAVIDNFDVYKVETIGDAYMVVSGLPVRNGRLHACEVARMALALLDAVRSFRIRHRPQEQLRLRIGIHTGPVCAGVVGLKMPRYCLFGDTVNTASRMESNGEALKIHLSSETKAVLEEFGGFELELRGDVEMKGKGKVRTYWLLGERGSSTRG
Summary of the method: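 Cells expressing receptor plus cGMP biosensor are seeded and incubated overnight at 37C, then loaded with GloSensor reagent (2% final) at room temperature for 2 h. Library compounds go on for 30 min. A pre-read precedes agonist (hNppA, 0.1 nM final) and a 20-min readout.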

[5] = biological target: Atrial natriuretic peptide receptor 2 (Homo sapiens) (UniProt P20594); experiment: Natriuretic polypeptide receptor (hNpr2) antagonism - Pilot subtype selectivity assay (AID 1347050)
Atrial natriuretic peptide receptor 2 (Homo sapiens), sequence (P20594 whole entry, looked up): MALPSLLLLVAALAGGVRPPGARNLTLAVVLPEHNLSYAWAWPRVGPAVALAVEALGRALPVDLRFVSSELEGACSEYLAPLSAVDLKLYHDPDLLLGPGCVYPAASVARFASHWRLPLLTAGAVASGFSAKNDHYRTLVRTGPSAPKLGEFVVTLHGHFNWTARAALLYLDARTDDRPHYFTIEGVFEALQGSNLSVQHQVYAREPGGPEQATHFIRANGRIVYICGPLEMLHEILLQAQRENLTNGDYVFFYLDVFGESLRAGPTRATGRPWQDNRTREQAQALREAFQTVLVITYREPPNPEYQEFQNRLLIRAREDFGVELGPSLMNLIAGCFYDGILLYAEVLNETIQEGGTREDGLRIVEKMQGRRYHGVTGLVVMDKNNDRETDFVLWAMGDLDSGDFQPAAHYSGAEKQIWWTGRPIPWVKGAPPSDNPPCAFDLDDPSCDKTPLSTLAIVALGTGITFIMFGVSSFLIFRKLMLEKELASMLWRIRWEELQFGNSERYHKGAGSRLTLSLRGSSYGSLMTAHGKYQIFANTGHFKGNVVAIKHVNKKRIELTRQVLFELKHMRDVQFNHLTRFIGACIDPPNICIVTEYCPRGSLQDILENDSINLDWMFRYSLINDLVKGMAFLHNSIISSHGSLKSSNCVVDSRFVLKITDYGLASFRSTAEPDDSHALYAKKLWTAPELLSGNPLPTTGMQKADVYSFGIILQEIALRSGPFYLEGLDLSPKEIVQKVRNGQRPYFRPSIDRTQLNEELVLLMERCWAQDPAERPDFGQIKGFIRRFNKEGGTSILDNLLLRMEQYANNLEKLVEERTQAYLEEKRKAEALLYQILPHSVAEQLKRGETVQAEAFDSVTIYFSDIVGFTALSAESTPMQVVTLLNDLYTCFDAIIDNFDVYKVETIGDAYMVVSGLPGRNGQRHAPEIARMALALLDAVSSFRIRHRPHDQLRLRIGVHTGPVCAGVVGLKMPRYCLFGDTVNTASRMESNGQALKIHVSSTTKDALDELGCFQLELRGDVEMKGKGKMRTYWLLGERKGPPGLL
Summary of the method: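 Read-out: GloSensor luminescence (CCD imager), baseline vs post-stimulation. HEK293 cells expressing hNpr2; compounds pre-incubated 30-50 min at ambient temperature; hNppC 1 nM final, 20 min.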

Measured: Potency

COCc1nc2c([nH]1)c(=O)n(C)c(=O)n2CC(C)C
inactive: [1] | [2] | [3] | [4] | [5]

NCC(O)(CS(=O)(=O)O)c1ccc(Cl)cc1 (stereo not given)
inactive: [1] | [2] | [3] | [4] | [5]

CC(=O)C(C)=O
inactive: [1] | [2] | [3] | [4] | [5]

Oc1cc2c(cc1O)C(c1ccccc1)CNCC2 (stereo not given)
inactive: [1] | [2] | [3] | [4] | [5]

C[C@H]1CC2C3CCC4=CC(=O)C=C[C@]4(C)[C@@]3(Cl)[C@@H](O)C[C@]2(C)[C@@]1(O)C(=O)CO (stereo not given in full)
inactive: [1] | [2] | [3] | [4] | [5]

Cc1ccccc1/C=C/C1=NCCN1
inactive: [1] | [2] | [3] | [4] | [5]

COc1ccc2c(c1)c(CC(=O)O)c(C)n2Cc1ccc(Cl)cc1
inactive: [1] | [2] | [3] | [4] | [5]

Nc1nc2c(cnn2CCc2ccccc2)c2nc(-c3ccco3)nn12
inactive: [1] | [2] | [3] | [4] | [5]

COc1ccccc1N1CCN(CCCCNC(=O)c2ccc3ccccc3c2)CC1
inactive: [1] | [2] | [3] | [4] | [5]

COc1cc(C(O)C(=O)O)ccc1O (stereo not given)
inactive: [1] | [2] | [3] | [4] | [5]

O=S(=O)(c1cccc2c(Cl)cccc12)N1CCCNCC1
inactive: [1] | [2] | [3] | [4] | [5]

CC(=O)O[C@H]1Cc2ccccc2N(C(N)=O)c2ccccc21
inactive: [1] | [2] | [3] | [4] | [5]

O=c1cc(-c2ccccc2)[nH]c2nc(Cl)ccc12
inactive: [1] | [2] | [3] | [4] | [5]

CCc1ccc2c(-c3cccc(Cl)c3)nc(=O)n(CC)c2n1
inactive: [1] | [2] | [3] | [4] | [5]

N[C@@H](CCC(=O)N[C@H](CSN=O)C(=O)NCC(=O)O)C(=O)O
inactive: [1] | [2] | [3] | [4] | [5]

CSC(=N)N
inactive: [1] | [2] | [3] | [4] | [5]

[N-]=[N+]=Nc1ccc(C(=O)CSC[C@H](NC(=O)CC[C@H](N)C(=O)O)C(=O)NCC(=O)O)cc1
inactive: [1] | [2] | [3] | [4] | [5]

CC(O)C(O)[C@H]1CNc2nc(N)[nH]c(=O)c2N1 (stereo not given in full)
inactive: [1] | [2] | [3] | [4] | [5]

NCCCCN
inactive: [1] | [2] | [3] | [4] | [5]

Cc1cc2c(cc1Cl)N(C(=O)Nc1ccnc3ccccc13)CC2
inactive: [1] | [2] | [3] | [4] | [5]

CCCn1c(=O)c2[nH]c(C3CCCC3)nc2n(CCC)c1=O
inactive: [1] | [2] | [3] | [4] | [5]

Oc1ccc(Cn2cc[nH]c2=S)cc1
inactive: [1] | [2] | [3] | [4] | [5]

O=C(c1ccc2c(c1)OCCO2)N1CCCCC1
inactive: [1] | [2] | [3] | [4] | [5]

Nc1ccc(N2C(=O)c3ccccc3C2=O)c(Cl)c1
inactive: [1] | [2] | [3] | [4] | [5]

OC[C@H]1NC[C@@H](O)[C@@H]1O
inactive: [1] | [2] | [3] | [4] | [5]

O=C(O)c1ccccc1Nc1cccc(OCc2ccc3ccccc3n2)c1
inactive: [1] | [2] | [3] | [4] | [5]

O=C(O)/C=C/c1cnc[nH]1
inactive: [1] | [2] | [3] | [4] | [5]

NC(=O)c1cc[n+](CC2=C(C(=O)O)N3C(=O)[C@@H](NC(=O)[C@@H](c4ccccc4)S(=O)(=O)[O-])[C@H]3SC2)cc1
inactive: [1] | [2] | [3] | [4] | [5]

NC(N)=NC(N)=Nc1cccc(Cl)c1
inactive: [1] | [2] | [3] | [4] | [5]

c1ccc(C(NCc2cccnc2)(c2ccccc2)c2ccccc2)cc1
inactive: [1] | [2] | [3] | [4] | [5]

COc1ccc(NC(=O)c2ccc(-c3ccc(-c4noc(C)n4)cc3C)cc2)cc1N1CCN(C)CC1
inactive: [1] | [2] | [3] | [4] | [5]

NC1(C(=O)O)CC1
inactive: [1] | [2] | [3] | [4] | [5]

CC1CCN(CC[C@H]2CCCN2S(=O)(=O)c2cccc(O)c2)CC1
inactive: [1] | [2] | [3] | [4] | [5]

C=CC1(C)CC(=O)C2(O)C(C)(O1)C(OC(C)=O)C(O)C1C(C)(C)CCC(O)C12C (stereo not given)
inactive: [1] | [2] | [3] | [4] | [5]

Cc1nc2n(c(=O)c1CCN1CCC(c3noc4cc(F)ccc34)CC1)CCCC2O (stereo not given)
inactive: [1] | [2] | [3] | [4] | [5]

Nc1ncnc2c1nc(Br)n2C1OC2COP(=O)(O)O[C@@H]2C1O (stereo not given in full)
inactive: [1] | [2] | [3] | [4] | [5]

O=C1NC(=O)c2cc(Nc3ccccc3)c(Nc3ccccc3)cc21
inactive: [1] | [2] | [3] | [4] | [5]

COc1ccc(-c2cc3ncc(C)n3c(Nc3ncccc3C(N)=O)n2)cc1OC
inactive: [1] | [2] | [3] | [4] | [5]

Cc1cccc(C)c1OCC(N)C(C)C (stereo not given)
inactive: [1] | [2] | [3] | [4] | [5]

Nc1ccc2c3c(cccc13)C(=O)NC2=O
inactive: [1] | [2] | [3] | [4] | [5]

O=C(O)Cc1ccc(O)c(O)c1
inactive: [1] | [2] | [3] | [4] | [5]

C=C1C[C@@]23CC[C@H]4[C@@](C)(CCC[C@@]4(C)C(=O)O)[C@@H]2CC[C@]1(O)C3
inactive: [1] | [2] | [3] | [4] | [5]

O=C(O)c1cc2cc(F)ccc2[nH]1
inactive: [1] | [2] | [3] | [4] | [5]

Cc1nc(N=Nc2ccc(C(=O)O)cc2)c(COP(=O)(O)O)c(C=O)c1O
inactive: [1] | [2] | [3] | [4] | [5]

CC(N)=O
inactive: [1] | [2] | [3] | [4] | [5]

N=C(N)c1ccccc1
inactive: [1] | [2] | [3] | [4] | [5]
